Out of some 300,000 compounds screened, about 37,000 (12%) were called active. For the sample, actives were picked, then their nearest neighbours and some compounds at random. Unmarked numbers belong to inactive results. Cut-off read from the data, not from the text of the source: active = max response mostly above about 13% (no sharp cut-off); inactive = mostly below about 14%.
test: Cycloheximide Counterscreen for Small Molecule Inhibitors of Shiga Toxin; settings: cell reporter, cycloheximide protein synthesis inhibition counterscreen; stronger effect = higher value; note: read at 38.3 µM for the half of the compounds with a filed dose; 0% is about no effect

SMILES	max response
CCC(C)(C)NC(=O)C(c1ccc(O)cc1)N(Cc1ccco1)C(=O)CCC(=O)Nc1ccccn1 (centres undefined)	13.8%
CC(=O)N/N=C(\C)c1ccc(Br)cc1Br	-2.79%
O=C(Nc1ccccc1)c1ccco1	18.8% (active)
CCC1(CC)Cc2ccccc2-c2nc(CCl)[nH]c(=O)c21	-3.16%
C/C(=N\N=C(N)N)c1ccc(Cl)cc1	-3.34%
Cn1c(N2CCOCC2)c(C=O)c2ccccc21	-2.7%
Cc1ccc(-c2noc(CSc3nnc(-c4ccccc4)n3C)n2)cc1	-0.58%
COc1cccc(NC(=S)NC(=O)c2c(Cl)c(C)nn2C)c1	18.3%
Cc1nc2ccc(C(=O)N(C)CC3CCCN(CCc4ccc(Cl)cc4)C3)cc2[nH]1 (centres undefined)	-2.66%
CCOc1ccc(NC(=O)C2CCN(C(=O)N3CCOc4ccccc43)CC2)cc1	-1.22%
CCC(=O)OCCNc1nc(-c2ccccc2)nc2ccccc12	1.39%
N#Cc1c(-c2ccccc2)nc(SCc2ccc([N+](=O)[O-])cc2)[nH]c1=O	-1.84%
Cc1ccc(/C=C/C(=O)Nc2ccc([N+](=O)[O-])c(NC(=O)/C=C/c3ccc(C)o3)c2)o1	-2.46%
O=C(CSc1nc2ccccc2[nH]1)c1cccs1	47.2% (active)
Cc1ccnc(NC(=O)CCC(=O)N(CC(=O)NCCc2ccccc2)Cc2cccs2)c1	-8.74%
C=CCN(CC=C)C(=O)COC(=O)c1n[nH]c2ccccc12	-0.5%
COc1cccc(C2SCC(=O)N2c2cccc(C)c2)c1OC (centres undefined)	-0.463%
CCS(=O)(=O)Nc1ccc(C2=NN(C(C)=O)C(c3cccs3)C2)cc1 (centres undefined)	16%
Cc1ccc(CNC(=O)Cn2c(=O)c3sccc3n(Cc3cccc([N+](=O)[O-])c3)c2=O)cc1	3.82%
O=C(Cc1ccccc1)n1nc(-c2ccccc2)nc1NCc1ccco1	15.3% (active)
COc1ccc(C2CC(c3cccs3)=NN2c2ccc(F)cc2)cc1OC (centres undefined)	15.3%
CCN(CC)S(=O)(=O)c1ccc2nc(COC(=O)c3n[nH]c4ccccc34)[nH]c2c1	-0.99%
COc1cccc(CC(=O)Nc2ccc(-c3csc(C)n3)cc2)c1	15.4%
O=C(CSc1nc2ccc([N+](=O)[O-])cc2[nH]1)c1ccc(Cl)cc1	3.9%

SMILES	max response
Cn1nc(-c2ccc(Cl)cc2)c2cc(C(=O)NCc3ccco3)sc21	-3.6%
CCCCCNC(=O)C1c2ccccc2Oc2ccccc21	-1.28%
C=CCn1c(Oc2ccc(C(=O)OC)cc2)nc2c1c(=O)n(C)c(=O)n2C	-5.23%
Cc1cccc(N2CCN(C(=O)COCc3cc(-c4ccc5c(c4)OCO5)on3)CC2)c1C	13.7%
COc1ccc(S(=O)(=O)N2CCC(C(=O)N3CCCC3)CC2)cc1C	-13.9%
COc1cc(S(=O)(=O)N2CCOCC2)ccc1NC(=O)COc1ccc(N(C)S(=O)(=O)c2ccc(C)cc2)cc1	-7.22%
CCCCn1c(N)c(N(CC)C(=O)c2ccccc2C(F)(F)F)c(=O)[nH]c1=O	-3.22%
Cc1ccc(CNC(=O)C2(C(F)(F)F)C/C(=C\CCO)CCCO2)o1 (centres undefined)	7.26%
O=C1CCC(=O)N(c2ccccc2)N1	4.98%
COc1ccccc1OCC(=O)O/N=C(\N)c1ccccn1	46.9% (active)
CCN(CC)S(=O)(=O)c1ccc(NC(=O)c2cccnc2Cl)c(NC(=O)c2cccnc2Cl)c1	-1.75%
COc1ccccc1/C=N\Nc1cc(C)nc(-n2nc(C)cc2C)n1	-2.45%
CC1CCCN(S(=O)(=O)c2ccc(-c3ccc(=O)[nH]n3)o2)C1 (centres undefined)	-2.93%
CN(C)c1nc(NN)nc(Nc2ccc(F)cc2)n1	-3.59%
CC1CCCC(C)N1/N=C/c1ccccc1OC(F)F (centres undefined)	7.52%
CCOC(=O)c1cc(C)nc(S(C)(=O)=O)c1C#N	24.3% (active)
C=CCc1cc(S(=O)(=O)c2ccc(O)c(CC=C)c2)ccc1O	-2.33%
Cc1ccc(NN=C2C(=O)OC(C)(C)OC2=O)c(C)c1	52% (active)
C=CCNC(=O)c1cc2nc(C3CC3)cc(C(F)F)n2n1	11.1%
CCOC(=O)c1cnc2ccc(F)cc2c1Nc1ccc2c(c1)OCCO2	32.3% (active)
COc1ccc2c3c(c(=O)oc2c1OCC(=O)C(C)(C)C)CCCC3	35% (active)
CC(NC(=O)C(=O)Nc1nccs1)c1ccccc1 (centres undefined)	-0.875%
C=CCN1CN(S(=O)(=O)c2ccc(OC)cc2)c2nc3ccccc3nc21	15.9%
CCNS(=O)(=O)c1ccc(CCC(=O)N2CCN(c3cc(Cl)ccc3C)CC2)cc1	-1.74%

SMILES	max response
Cc1ccccc1NC(=O)CSc1ccc2nnc(-c3ccccn3)n2n1	-1.54%
O=C(/C=C/c1ccc(Cl)c([N+](=O)[O-])c1)c1cccnc1	9.23%
CC(Sc1nc2cc(Cl)ccc2s1)C(=O)Nc1ccc2c(c1)OCO2 (centres undefined)	29% (active)
O=C(O)c1ccc(NS(=O)(=O)c2ccc3c(c2)C(=O)c2cc(S(=O)(=O)Nc4ccc(C(=O)O)cc4)ccc2-3)cc1	12.6%
O=C(c1cccs1)N1CCN(C(=O)N2CCOCC2)CC1	-2.36%
O=C(N/N=C/c1c(Cl)[nH]c2ccccc12)c1sc2ccccc2c1Cl	12.8% (active)
O=c1oc2ccccc2cc1-c1cn(-c2ccccc2)c(=S)[nH]1	7.59%
Cc1ccc(/C=N/NC(=S)Nc2cccc(S(=O)(=O)N(C)C)c2)o1	11.3%
Cc1ccc(-c2csc(NC3OC(=O)c4ccccc43)n2)cc1 (centres undefined)	21.8% (active)
COc1ccccc1C1CCN(C(=S)Nc2ccc(Br)cc2)CC1	21.5% (active)
NC(=O)C1CCCN(CC(=O)N2CCN(c3ccccc3)CC2)C1 (centres undefined)	-4.9%
O=C(NCc1ccco1)c1nn2cccnc2c1Cl	7.86%
Cc1c(C(=O)NCC2CCCO2)sc2nc(-c3ccccc3)cn12 (centres undefined)	78.5% (active)
COc1ccccc1CCNC(=O)c1cnccn1	12.4%
CC1=C(C(=O)OC(C)(C)C)C(c2ccc(Br)cc2)NC(=O)N1CCCC(=O)O (centres undefined)	-2.28%
NNC(=O)c1cccc(COCC(F)(F)C(F)F)c1	9.81%
CCCCC(O)(CCCC)C(=O)NN(C(=O)CCl)c1ccccc1	4.18%
Cc1cccc(OCC(=O)Nc2ccc(C(=O)O)cc2NC(=O)COc2cccc(C)c2)c1	2.91%
CCN(CC(=O)Nc1ccc(C)c(S(=O)(=O)N(C)C)c1)Cc1ccccc1	10.7%
COc1cccc2cc(C(=O)NCc3ccc(C)cc3)c(=N)oc12	3.84%
Cc1cc(C)cc(N(CC(=O)N2CC=C(c3ccccc3)CC2)S(=O)(=O)c2c(C)noc2C)c1	8.05%
COc1ccccc1-c1nnc(SCC(=O)N2CC(C)CC(C)C2)o1 (centres undefined)	1.31%
CSc1nc2sc3c(c2c(=O)[nH]1)CCc1ccccc1-3	-2.09%
CCOC(=O)C1CCCN(S(=O)(=O)c2ccc(-n3cnnn3)c(C)c2)C1 (centres undefined)	-3.27%

SMILES	max response
CCCC(=O)Nc1nc2ccc(NC(=O)c3cccnc3)cc2s1	9.53%
COc1ccc(C(=O)Nc2ccc(-n3nncc3C(C)(C)C)cc2)cc1	48% (active)
Cc1cnc(C(=O)Oc2cccc(Cl)c2Cl)cn1	-2.93%
COC(=O)c1ccc(Sc2ccc(F)cc2)c(N)c1	24.1% (active)
COc1ccc(Nc2ccc([N+](=O)[O-])cn2)cn1	-2.61%
NC1=NC(=O)C(Cc2cccc(Cl)c2Cl)S1 (centres undefined)	-1.63%
COc1ccc(C(=O)N2CCC(C(=O)Nc3ccc(C)cc3)CC2)cc1	4.42%
CCc1ccc(CN(C)Cc2nc(Cc3ccccc3)no2)nc1	0.562%
CCOc1ccc(C(=O)Nc2ccncc2)cc1	23.7% (active)
COc1cc2ccccc2cc1C(=O)Nc1nc(C)c(C(C)=O)s1	33.8% (active)
C=CCNC(=S)NNC(=O)COc1c(Cl)cc(Cl)cc1Cl	-3.49%
Cc1ccc(-c2csc(NC(=O)c3cnccn3)n2)cc1C	1.6%
Cc1cccc(CN2CCC(CNC(=O)Nc3ccc(F)c(Cl)c3)CC2)c1	0.642%
O=C(CN1CCN(c2cccc(Cl)c2)CC1)Nc1ccc(S(=O)(=O)N2CCOCC2)cc1	-3.83%
CN(C)CCCSc1ccccc1NC(=O)/C=C/c1ccccc1	5.31%
O=C(O)c1ccc(/C=C2\SC(=S)N(NC(=O)c3ccc(Br)cc3)C2=O)cc1	-2.52%
C[C@H]1[C@H]2c3nc4ccccc4n3C[C@H]1ON2C1CCCCC1	2.13%
Cc1cc(C)cc(N(CC(=O)NC2CCCC2)C(=O)CCC(=O)Nc2nccs2)c1	-5.07%
c1ccc(Cc2cc[n+](Cc3ccccc3)cc2)cc1	-3.55%
CC(C)NS(=O)(=O)c1ccc(NC(=O)C2CCCCC2)cc1	-0.865%
CC1CCN(C(=S)NC(=O)c2ccccc2Br)CC1	3.84%
COc1cc(C(=O)N2CCN(C3CCC(C)CC3)CC2)cc(OC)c1OC (centres undefined)	-0.901%
